Measured values: PubChem BioAssay
“And” between values parts separate entries of the source, which are not always exact repeats. Identical values can stand only once.

target: 6-phosphogluconate dehydrogenase, decarboxylating (Homo sapiens) (UniProt P52209); assay: inhibition of human phosphogluconate dehydrogenase – biochemical, recombinant enzyme, NADPH absorbance, primary screen (AID 1159550); details: recombinant 6PGD, NADPH absorbance 341 nm; at 10 µM; hits give high values
Sequence (P52209 whole entry, looked up): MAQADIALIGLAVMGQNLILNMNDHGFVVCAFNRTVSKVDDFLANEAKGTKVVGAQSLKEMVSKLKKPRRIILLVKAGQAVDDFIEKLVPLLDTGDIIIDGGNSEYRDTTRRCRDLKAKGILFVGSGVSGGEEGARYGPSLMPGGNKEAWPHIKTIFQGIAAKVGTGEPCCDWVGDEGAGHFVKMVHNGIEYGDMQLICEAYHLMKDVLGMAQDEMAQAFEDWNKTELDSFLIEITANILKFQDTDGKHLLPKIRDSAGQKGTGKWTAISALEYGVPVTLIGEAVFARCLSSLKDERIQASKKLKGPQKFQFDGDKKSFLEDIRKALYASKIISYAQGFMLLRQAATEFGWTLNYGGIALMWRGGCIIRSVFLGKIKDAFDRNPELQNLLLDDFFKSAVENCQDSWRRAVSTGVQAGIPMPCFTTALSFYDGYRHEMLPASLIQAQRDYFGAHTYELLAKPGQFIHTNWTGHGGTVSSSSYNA

inhibition, inactive:
C=C(C)C1Cc2c(ccc(C(=O)O)c2O)O1 (centres undefined) -0.806%
Cc1cc(=O)c2c(O)c3c(cc2o1)OCC(C)CC3 (centres undefined) 4.57%
COc1ccc2c(=O)cc(-c3ccccc3OC)oc2c1 3.35%
CC(=O)OC1C=C(C)C(COc2ccc3ccc(=O)oc3c2)C2(C)CCC(O)C(C)(C)C12 (centres undefined) 9.19%
COC(=O)CCC(=O)O[C@H]1CCC2(C)C(CCC3C2C(=O)[C@@H](O)C2(C)C3CC3OC4(CCC(C)CO4)C(C)C32)C1 (some centres undefined) 4.65%
CC(=O)N[C@H]1[C@H]([C@H](O)[C@H](O)CO)O[C@](O)(C(=O)O)C[C@@H]1O -6.71%
O=C(O)Cc1cc(I)c(Oc2cc(I)c(O)c(I)c2)c(I)c1 -3.72%
CC(=O)OC1CCC2(C)C(=CCC3C2CCC2(C)C(C(C)CCCC(C)C)CCC32)C1 (centres undefined) 13.3%
CC(=O)O[C@H]1C[C@@H](O)C(C)(C)[C@@H]2C[C@@H](OC(C)=O)[C@]3(C)[C@H](CC[C@@]4(C)[C@@H](c5ccoc5)OC(=O)[C@H]5O[C@@]534)[C@@]12C 1.48%
O=C(O[C@@H]1Cc2c(O)cc(O)cc2O[C@@H]1c1cc(O)c(=O)c2c(O)c(O)cc([C@H]3Oc4cc(O)cc(O)c4C[C@H]3O)c2c1)c1cc(O)c(O)c(O)c1 8.68%
CC(C)=CCC[C@@H](C)[C@H]1CC[C@@]2(C)C3=C(CC[C@]12C)[C@@]1(C)CC[C@H](O)C(C)(C)[C@@H]1CC3 14.5%
Nc1nc2ncc(C(=O)O)nc2c(=O)[nH]1 13.3%
C=C1C(C2(C)C(OC(C)=O)CC(=O)OC(C)(COC(C)=O)C2CC(=O)OC)C(OC=O)C(OC(=O)C(O)C(C)CC)C2(C)C(c3ccoc3)CC(=O)C12O (centres undefined) 7.27%
COc1ccc2c(=O)ccoc2c1 -1.53%
COC(=O)C(O)[C@H]1C(C)(C)[C@@H](OC(C)=O)[C@@H]2CC3=C4CC(=O)O[C@@H](c5ccoc5)[C@]4(C)CCC3[C@@]1(C)C2=O (some centres undefined) 12.8%
COc1ccc2c(c1)O[C@@H]1c3ccc(OC)cc3OC[C@H]21 0.294%
CC(C)CCC[C@@H](C)[C@H]1CC[C@H]2[C@@H]3CC[C@H]4CC(=O)CC[C@]4(C)[C@H]3CC[C@]12C -4.87% and 3.54%
C[C@@H]1[C@H]2[C@H](O[C@@H]3O[C@H](CO)[C@@H](O)[C@H](O)[C@H]3O)OC=C(C(=O)O)[C@H]2C[C@@H]1O 16.7%
C#CCCCCCCCCCCCC(=O)CC(O)COC(C)=O (centres undefined) -5.7%
CNC(C)[C@@H]1CC[C@@H](N)[C@@H](OC2C(O)[C@@H](OC3OC[C@](C)(O)C(NC)[C@H]3O)[C@H](N)C[C@@H]2N)O1 (some centres undefined) 1.04%
O=C(O)C(O)C(O)C(=O)O (centres undefined) 6.59%
CC(=O)OC1CC[C@@]2(C)C(CC[C@H]3[C@@H]4CC=C(C(C)=O)[C@@]4(C)C(=O)C[C@@H]32)C1 (some centres undefined) 4.79%
CC[C@H]1OC(=O)[C@H](C)[C@@H](O[C@H]2C[C@@](C)(OC)[C@@H](O)[C@H](C)O2)[C@H](C)[C@@H](O[C@@H]2O[C@H](C)C[C@H](N(C)C)[C@H]2O)[C@](C)(O)C[C@@H](C)[C@@H]2NC(COCCOC)O[C@H]([C@H]2C)[C@]1(C)O (some centres undefined) 5.47%
CC=C(C)C(=O)OC1C(OC(C)=O)[C@]2(CO)C(O)C[C@]3(C)C(=CCC4[C@@]5(C)CCC(OC6OC(C(=O)O)C(OC7OC(CO)C(O)C(O)C7O)C(O)C6OC6OC(CO)C(O)C(O)C6O)[C@](C)(CO)C5CC[C@]43C)C2CC1(C)C (some centres undefined) 10.9%
CCCCC(CC)COC(=O)COc1cc(Cl)c(Cl)cc1Cl (centres undefined) 4.06%
COc1ccc(-c2c(O)c3c(OC)c4c(cc3oc2=O)OC(C)(C)CC4)cc1 1.85%
COc1cc(O)c2c(=O)cc(-c3ccc(O)cc3)oc2c1 6.18%
CC1(C)CCC2(C(=O)O)CCC3(C)C(=CCC4C5(C)CCC(O)C(C)(C)C5CCC43C)C2C1 (centres undefined) 0.817%
COC(=O)C[C@H]1C(C)(C)C(=O)[C@@H]2CC3=C4CC(=O)O[C@@H](c5ccoc5)[C@]4(C)CC[C@@H]3C1(C)C2=O -2.15%
COC(=O)C[C@H]1C(C)(C)[C@H](O)[C@@H]2CC3=C4CC(O)O[C@@H](c5ccoc5)[C@@]4(C)CCC3[C@]1(C)C2=O (some centres undefined) -7.8%
CC1(C)C=Cc2c(cc3occ(-c4ccc5c(c4)OCO5)c(=O)c3c2O)O1 -4.68%
CC1(C)S[C@H]2[C@@H](NC(=O)[C@H](NC(=O)N3CCNC3=O)c3ccccc3)C(=O)N2[C@@H]1C(=O)O 10.5%
Cn1nnnc1SCC1=C(C(=O)O)N2C(=O)[C@@H](NC(=O)[C@@H](O)c3ccccc3)[C@H]2SC1 0.99%
CC[C@H](C(=O)[C@@H](C)[C@@H](O)[C@H](C)[C@@H]1O[C@@H]([C@@H](CC)C(=O)O)CC[C@@H]1C)[C@H]1O[C@]2(C=C[C@@H](O)[C@]3(CC[C@@](C)([C@H]4CC[C@](O)(CC)[C@H](C)O4)O3)O2)[C@H](C)C[C@@H]1C 2.61%
O=C(O[C@@H]1Cc2c(O)cc(O)cc2O[C@@H]1c1cc(O)c(O)c(O)c1-c1c([C@H]2Oc3cc(O)cc(O)c3C[C@H]2O)cc(O)c(O)c1O)c1cc(O)c(O)c(O)c1 1.5%
CC1(C)Oc2ccc3ccc(=O)oc3c2C[C@H]1O 1.49%
CC(=O)OC1CCC2(C)C3=C(CC[C@H]2C1(C)C)[C@@]1(C)CC[C@@H]([C@@H](C)CCC=C(C)C)[C@]1(C)CC3 (some centres undefined) -9.29%
CC(=O)OCC(=O)[C@@]1(O)CC[C@H]2[C@@H]3CC[C@@H]4C[C@H](O)CC[C@]4(C)[C@H]3C(=O)C[C@@]21C -7.21%
Nc1ccccn1 -0.139%
